# From PubChem BioAssay (NCI)
# About 83,000 compounds went through this panel and 20% of them were active in at least one assay; those are over-represented in the sample as a whole.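 Growth was measured after 48 h exposure to one concentration of compound in 96-well plates. Values under 10 count as active.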 A number with no mark means an inactive call. Activity calls are given as the source filed them.
# How the values were obtained:
# Assay in all cases: NCI-60 one-dose screen, 48 h (100 = growth as untreated, 0 = no growth, -100 = all killed)
# HCT-15 colon = details: 10 µM unless noted
# HT29 colon = details: 10 µM unless noted
# SNB-75 CNS = details: 10 µM unless noted
# SNB-19 CNS = details: 10 µM unless noted
# U251 CNS = details: 10 µM unless noted
# PC-3 prostate = details: 10 µM unless noted
# SK-MEL-5 melanoma = details: 10 µM unless noted
# UACC-62 melanoma = details: 10 µM unless noted
# LOX IMVI melanoma = details: 10 µM unless noted
# SK-MEL-28 melanoma = details: 10 µM unless noted
# SK-MEL-2 melanoma = details: 10 µM unless noted
# EKVX NSCLC = details: 10 µM unless noted
# SN12C renal = details: 10 µM unless noted
# UO-31 renal = details: 10 µM unless noted
# TK-10 renal = details: 10 µM unless noted
# CAKI-1 renal = details: 10 µM unless noted
# A498 renal = details: 10 µM
# HL-60(TB) leukemia = details: 10 µM unless noted
# CCRF-CEM leukemia = details: 10 µM unless noted
# ACHN renal = details: 10 µM unless noted
SMILES,growth (HCT-15 colon),growth (HT29 colon),growth (SNB-75 CNS) [%],growth (SNB-19 CNS) [%],growth (U251 CNS),growth (PC-3 prostate) [%],growth (SK-MEL-5 melanoma) [%],growth (UACC-62 melanoma) [%],growth (LOX IMVI melanoma),growth (SK-MEL-28 melanoma) [%],growth (SK-MEL-2 melanoma) [%],growth (EKVX NSCLC) [%],growth (SN12C renal) [%],growth (UO-31 renal) [%],growth (TK-10 renal) [%],growth (CAKI-1 renal) [%],growth (A498 renal) [%],growth (HL-60(TB) leukemia),growth (CCRF-CEM leukemia),growth (ACHN renal) [%]
Oc1ccc2c3c1OC1[C@@H](O)CC[C@@]4(O)[C@@H](C2)N(CC2CCC2)CC[C@]314 (some centres undefined),99.2%,98%,97.9,109,96.8%,94.1,92.5,108,97.3%,106,118,99.7,103,83.2,106,94,94.7,102%,97.5%,–
C[C@@]12CC=C3c4nc(Nc5cccc(O)c5)sc4CC[C@]3(C)[C@H]1CC[C@]1(C)C(=O)CC[C@@H]21,-47.9% (active),-29% (active),37.3,57.9,18.8%,28.1,64.8,28.8,-52.7% (active),41.2,29.1,71.4,46.5,22.2,10.2,37.1,–,46%,13%,–
CC(=O)O[C@H]1CC[C@H]2[C@@H]3CC=C4c5nc(-c6ccccc6)sc5CC[C@]4(C)[C@H]3CC[C@]12C,9.12% (active),-31.5% (active),91.4,67.4,47.5%,72.3,59.9,50.7,29.8%,90.4,82,79.6,85.5,78.2,92.4,67.5,75.2,82.1%,28.4%,–
CSc1nc(Cl)cc(N2CC2)n1,100%,112%,110,108,110%,92.5,105,97.9,111%,121,120,106,104,114,107,98.3,122,96.6%,77.6%,–
O=C(CCCC1CCCCC1)OCC(Cl)(Cl)Cl,108%,103%,101,106,97%,91.4,107,98.9,101%,113,109,105,106,91.1,98.7,102,60.6,100%,–,–
CNCc1cccnc1,108%,85.7%,104,115,99.6%,89,106,108,98.2%,120,112,114,111,93.9,113,92,–,–,96.6%,–
O=C1NC(=O)C(=Cc2ccc(OCCCCC3CCCCC3)c(Cl)c2)C(=O)N1,98.5%,92.3%,96.2,100,81.7%,88.4,98.3,98.3,56.1%,111,89.5,95.9,77.3,81.2,94.1,–,–,92.8%,90.1%,104
[Cl][Hg][c]1cc(Br)cc(Br)c1,38.2%,46.4%,21.6,17,-55.9% (active),50.3,22.1,47,9.91% (active),59.5,41.3,80,24,102,121,–,75.4,-27% (active),1.44% (active),–
O=c1[nH]c2ccc([N+](=O)[O-])cc2c(=O)o1,99%,113%,113,102,106%,92.8,95.3,100,99.9%,105,111,107,98.2,90.7,104,–,–,–,96.1%,93.3
[Au+].[N-]=C=O.c1ccc(CN2[CH-]N(Cc3ccccc3)C(c3ccccc3)=C2c2ccccc2)cc1,51.9%,88.4%,79.2,58.7,47.8%,84.1,96.9,78,94.7%,92.8,84.5,86.7,74,74.5,104,–,112,–,66.8%,93.2
CO[C@H]1CC[C@@]2(C)C(=CC[C@@H]3[C@@H]2CC[C@]2(C)C(=O)C(=O)C[C@@H]32)C1,103%,106%,103,94.8,104%,84.2,99,92.5,92.5%,117,128,108,95.5,86.9,117,93,82.1,141%,95.3%,–
O=NN1CCCc2cccc(O)c21,27.2%,94.6%,21.8,31,21.9%,51.8,19.9,26.7,23.9%,67.2,56.1,69.4,21.7,20.9,95.9,–,86.8,–,30.2%,17.2
CC1(C)N=C(N)N=C(N)N1c1ccc(CCCCc2ccc(Cl)c(S(=O)(=O)F)c2)c(Cl)c1,37.3%,16.3%,35.1,31.6,28.8%,15.1,10.6,16.2,13.6%,58.2,38.7,45.3,24.6,27.3,41.7,–,69.6,–,3.5% (active),28.2
N#CCCNc1ccccc1,111%,108%,88.6,116,103%,96.9,107,117,106%,99.8,112,98,111,93.6,115,–,–,-10.8% (active),80.6%,101
